Results from PubChem BioAssay (EPA / NIEHS).
Records with an inconclusive call do not appear. Activity calls are given as the source filed them. How the source made its calls, unless noted: active means hit-call score of the fitted dose curve at least 0.9, where 1 is the maximum; inactive means score below 0.9.

What was measured:
[1] = target: Myc proto-oncogene protein (Homo sapiens) (UniProt P01106); test: ATG_Myc_CIS: Attagene CIS-FACTORIAL HepG2 Assay for human Myelocytomatosis (Myc) Proto-Oncogene Transcription Factor (AID 2282990); conditions: HepG2, Attagene cis-reporter transcription factor activity; actives raise or lower the signal
Myc proto-oncogene protein (Homo sapiens), sequence (P01106 whole entry, looked up): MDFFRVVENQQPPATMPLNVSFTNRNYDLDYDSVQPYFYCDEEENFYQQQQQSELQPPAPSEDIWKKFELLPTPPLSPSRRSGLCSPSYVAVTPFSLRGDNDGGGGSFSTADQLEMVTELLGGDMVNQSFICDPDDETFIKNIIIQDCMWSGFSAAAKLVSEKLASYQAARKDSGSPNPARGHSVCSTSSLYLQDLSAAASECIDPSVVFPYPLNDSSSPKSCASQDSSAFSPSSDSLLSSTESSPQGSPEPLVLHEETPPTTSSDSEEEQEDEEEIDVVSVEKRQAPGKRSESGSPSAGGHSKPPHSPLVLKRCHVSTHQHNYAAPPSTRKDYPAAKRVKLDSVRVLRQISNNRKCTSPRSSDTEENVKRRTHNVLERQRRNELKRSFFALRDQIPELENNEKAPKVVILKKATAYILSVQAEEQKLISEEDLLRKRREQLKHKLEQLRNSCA
How it was run: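 DMSO-normalised, bidirectionally fitted reporter mRNA signal. HepG2 cells transfected with cis reporter constructs, treated 24 h; transcripts detected by RT-PCR, 6-FAM primer extension and CE.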

[2] = ATG_NRF2_ARE_CIS: Attagene CIS-FACTORIAL HepG2 Assay for human Nuclear Factor Erythroid 2 Related Factor 2 (NFR2) response to Antioxidant Response Elements (ARE) (AID 2282992); conditions: HepG2 Attagene ARE/NRF2 reporter, transcription factor activity; actives raise or lower the signal
How it was run: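 Endogenous transcription factor activity read out as reporter transcript levels (RT-PCR plus capillary electrophoresis, fluorescence) in transiently transfected HepG2 cells. Measured at 24 h after dosing; gain or loss of signal fitted versus DMSO.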

[3] = ATG_Oct_MLP_CIS: Attagene CIS-FACTORIAL HepG2 Assay for human Octamer-Binding Transcription Factor (Oct) (AID 2282993); conditions: HepG2 Attagene cis-factorial Oct reporter, mRNA; actives raise or lower the signal
How it was run: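 Readout is reporter transcript level from RT-PCR with fluorescent primer extension and capillary electrophoresis, fitted in both directions against DMSO. Transfected HepG2 reporter units report endogenous factor activity after 24 h dosing.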

[4] = target: Cellular tumor antigen p53 (Homo sapiens) (UniProt P04637); test: ATG_p53_CIS: Attagene CIS-FACTORIAL HepG2 Assay for human p53 Transcription Factor (AID 2282994); conditions: HepG2 p53 cis-element reporter, Attagene mRNA; actives raise or lower the signal
Cellular tumor antigen p53 (Homo sapiens), sequence (P04637 whole entry, looked up): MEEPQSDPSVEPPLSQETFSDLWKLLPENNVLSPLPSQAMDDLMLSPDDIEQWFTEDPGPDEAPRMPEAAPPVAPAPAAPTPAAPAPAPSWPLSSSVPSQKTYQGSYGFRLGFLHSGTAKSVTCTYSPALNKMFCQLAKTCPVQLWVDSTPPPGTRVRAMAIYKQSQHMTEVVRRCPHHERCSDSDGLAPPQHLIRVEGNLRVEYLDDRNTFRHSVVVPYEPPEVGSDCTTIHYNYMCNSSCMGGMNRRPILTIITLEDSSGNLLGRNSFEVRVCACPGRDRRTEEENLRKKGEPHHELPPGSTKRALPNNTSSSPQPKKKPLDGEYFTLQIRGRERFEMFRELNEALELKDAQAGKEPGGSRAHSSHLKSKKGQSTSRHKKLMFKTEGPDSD
How it was run: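 Endogenous p53 activity read in transiently transfected HepG2 from a cis-element-driven reporter transcript after 24 h exposure. RNA reverse-transcribed, PCR-amplified, fluorescently labelled and sized by capillary electrophoresis; gain or loss fitted against DMSO baseline.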

[5] = target: human Peroxisome Proliferator-activated Receptor alpha (PPARa), PPARA (gene 5465) (UniProt Q07869); test: ATG_PPARa_TRANS: Attagene TRANS-FACTORIAL HepG2 Assay for human Peroxisome Proliferator-activated Receptor alpha (PPARa) (AID 2283001; active means hit-call score of the fitted dose curve at least 0.9, where 1 is the maximum)
human Peroxisome Proliferator-activated Receptor alpha (PPARa), PPARA (gene 5465), sequence (Q07869 whole entry, looked up, the tested form may be a part): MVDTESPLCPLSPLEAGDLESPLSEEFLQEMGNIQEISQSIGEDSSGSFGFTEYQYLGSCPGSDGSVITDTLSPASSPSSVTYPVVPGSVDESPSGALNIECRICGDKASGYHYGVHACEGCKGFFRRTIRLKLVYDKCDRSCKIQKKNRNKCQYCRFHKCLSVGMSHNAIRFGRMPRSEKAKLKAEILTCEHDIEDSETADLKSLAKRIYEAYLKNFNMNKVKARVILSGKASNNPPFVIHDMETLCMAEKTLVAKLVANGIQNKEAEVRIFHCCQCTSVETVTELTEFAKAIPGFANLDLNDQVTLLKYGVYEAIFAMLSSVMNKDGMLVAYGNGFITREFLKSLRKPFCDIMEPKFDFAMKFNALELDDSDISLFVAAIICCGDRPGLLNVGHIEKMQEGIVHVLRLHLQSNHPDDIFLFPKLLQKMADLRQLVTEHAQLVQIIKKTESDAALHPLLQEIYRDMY
How it was run: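 Exposure: 24 h, transiently transfected HepG2 cells. Endpoint: GAL4-UAS reporter mRNA, RT-PCR with capillary electrophoresis fluorescence. Baseline: DMSO; increases fitted.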

[6] = target: human Retinoic Acid Receptor beta (RARb), RARB (gene 5915) (UniProt P10826); test: ATG_RARb_TRANS: Attagene TRANS-FACTORIAL HepG2 Assay for human Retinoic Acid Receptor beta (AID 2283004; active means hit-call score of the fitted dose curve at least 0.9, where 1 is the maximum)
How it was run: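 HepG2 cells transiently transfected with multiplexed GAL4-UAS reporter units expressing chimeric NR–Gal4 fusions; 24 h compound exposure. Reporter mRNA quantified by RT-PCR, 6-FAM labelling, HpaI digestion and capillary electrophoresis; gain-of-signal fitted against DMSO baseline.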

[7] = target: Retinoic acid receptor alpha (Homo sapiens) (UniProt P10276); test: ATG_RARa_TRANS: Attagene TRANS-FACTORIAL HepG2 Assay for human Retinoic Acid Receptor alpha (RARa) (AID 2283005; active means hit-call score of the fitted dose curve at least 0.9, where 1 is the maximum)
Retinoic acid receptor alpha (Homo sapiens), sequence (P10276 whole entry, looked up, the tested form may be a part): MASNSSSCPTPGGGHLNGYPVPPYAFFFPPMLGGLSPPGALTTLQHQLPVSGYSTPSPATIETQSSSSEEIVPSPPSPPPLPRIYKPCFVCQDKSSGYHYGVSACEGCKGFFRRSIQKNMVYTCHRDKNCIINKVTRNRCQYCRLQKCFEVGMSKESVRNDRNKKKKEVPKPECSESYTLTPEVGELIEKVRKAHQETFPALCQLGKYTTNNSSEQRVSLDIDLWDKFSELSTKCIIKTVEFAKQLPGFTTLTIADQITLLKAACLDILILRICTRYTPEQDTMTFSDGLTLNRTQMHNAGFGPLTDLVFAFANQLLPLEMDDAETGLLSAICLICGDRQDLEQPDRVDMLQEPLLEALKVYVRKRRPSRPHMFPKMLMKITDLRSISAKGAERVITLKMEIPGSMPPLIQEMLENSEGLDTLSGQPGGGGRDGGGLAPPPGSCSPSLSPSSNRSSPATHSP
How it was run: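 HepG2 cells transiently transfected with multiple reporter units expressing chimeric RARα-GAL4 fusion, with GAL4-UAS-driven reporters. After 24 h compound exposure, reporter mRNA induction quantified by RT-PCR and capillary electrophoresis with fluorescent labeling; gain-of-signal fitted relative to DMSO control.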

[8] = target: Peroxisome proliferator-activated receptor gamma (Homo sapiens) (UniProt P37231); test: ATG_PPARg_TRANS: Attagene TRANS-FACTORIAL HepG2 Assay for human Peroxisome Proliferator-activated Receptor-gamma (PPARg) (AID 2283007; active means hit-call score of the fitted dose curve at least 0.9, where 1 is the maximum)
Peroxisome proliferator-activated receptor gamma (Homo sapiens), sequence (P37231 whole entry, looked up): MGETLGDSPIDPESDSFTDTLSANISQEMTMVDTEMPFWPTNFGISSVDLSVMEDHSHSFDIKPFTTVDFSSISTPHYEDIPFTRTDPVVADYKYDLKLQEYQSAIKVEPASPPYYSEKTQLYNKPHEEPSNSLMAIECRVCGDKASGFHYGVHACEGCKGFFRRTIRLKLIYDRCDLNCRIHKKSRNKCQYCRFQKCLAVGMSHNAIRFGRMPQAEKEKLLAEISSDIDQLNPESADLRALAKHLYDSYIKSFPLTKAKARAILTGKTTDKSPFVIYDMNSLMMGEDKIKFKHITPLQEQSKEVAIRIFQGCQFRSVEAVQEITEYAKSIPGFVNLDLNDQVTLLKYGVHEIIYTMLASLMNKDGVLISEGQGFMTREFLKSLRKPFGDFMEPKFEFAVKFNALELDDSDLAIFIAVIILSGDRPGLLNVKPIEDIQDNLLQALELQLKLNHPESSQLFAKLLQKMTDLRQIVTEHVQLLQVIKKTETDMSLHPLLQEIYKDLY
How it was run: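 Twenty-four hours after chemical dosing of transiently transfected HepG2 cells, isolated RNA was converted to cDNA, reporter sequences amplified and 6-FAM-labelled, then HpaI-digested and analysed by capillary electrophoresis. Signal increase against DMSO was fitted.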

[9] = target: Nuclear receptor subfamily 1 group I member 2 (Homo sapiens) (UniProt O75469); test: ATG_PXR_TRANS: Attagene TRANS-FACTORIAL HepG2 Assay for human Pregnane X Receptor (PXR) (AID 2283008; active means hit-call score of the fitted dose curve at least 0.9, where 1 is the maximum)
Nuclear receptor subfamily 1 group I member 2 (Homo sapiens), sequence (O75469 whole entry, looked up, the tested form may be a part): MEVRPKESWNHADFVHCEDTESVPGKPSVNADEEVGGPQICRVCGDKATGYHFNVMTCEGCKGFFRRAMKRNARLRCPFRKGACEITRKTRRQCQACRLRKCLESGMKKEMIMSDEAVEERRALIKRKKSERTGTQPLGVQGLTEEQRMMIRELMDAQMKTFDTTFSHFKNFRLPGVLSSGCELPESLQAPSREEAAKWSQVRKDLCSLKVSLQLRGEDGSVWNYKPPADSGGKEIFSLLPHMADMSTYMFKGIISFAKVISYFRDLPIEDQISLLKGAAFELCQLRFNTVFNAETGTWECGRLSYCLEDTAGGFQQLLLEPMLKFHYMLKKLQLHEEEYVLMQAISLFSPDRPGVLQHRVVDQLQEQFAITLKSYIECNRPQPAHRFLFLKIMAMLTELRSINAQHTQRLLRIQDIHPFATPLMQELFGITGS
How it was run: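 Transactivation by exogenous PXR–GAL4 fusion measured as reporter transcript induction after 24 h compound treatment of transfected human HepG2 cells. Read-out via RT-PCR and capillary electrophoresis of labelled fragments, fitted upward relative to DMSO.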

[10] = target: human Retinoic Acid Receptor gamma (RARg), RARG (gene 5916) (UniProt P13631); test: ATG_RARg_TRANS: Attagene TRANS-FACTORIAL HepG2 Assay for human Retinoic Acid Receptor gamma (RARg) (AID 2283009; active means hit-call score of the fitted dose curve at least 0.9, where 1 is the maximum)
human Retinoic Acid Receptor gamma (RARg), RARG (gene 5916), sequence (P13631 whole entry, looked up, the tested form may be a part): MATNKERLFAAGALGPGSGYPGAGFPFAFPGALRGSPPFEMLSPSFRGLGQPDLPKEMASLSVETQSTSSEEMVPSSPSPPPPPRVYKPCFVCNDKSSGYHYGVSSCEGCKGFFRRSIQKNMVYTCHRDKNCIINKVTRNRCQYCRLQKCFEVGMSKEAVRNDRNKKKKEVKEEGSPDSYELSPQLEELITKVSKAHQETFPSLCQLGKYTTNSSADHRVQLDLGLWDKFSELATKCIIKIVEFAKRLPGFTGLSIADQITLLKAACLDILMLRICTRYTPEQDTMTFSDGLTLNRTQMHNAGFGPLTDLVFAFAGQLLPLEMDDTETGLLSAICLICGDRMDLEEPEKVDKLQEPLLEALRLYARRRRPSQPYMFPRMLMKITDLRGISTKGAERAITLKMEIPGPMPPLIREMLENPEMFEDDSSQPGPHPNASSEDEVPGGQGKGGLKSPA
How it was run: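 Readout: reporter transcript levels via RT-PCR, 6-FAM primer-extension labelling, HpaI digestion and capillary electrophoresis. Cells: HepG2 carrying transfected RARg-GAL4 chimera plus UAS reporter set. Dosing 24 h; DMSO negative control.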

[11] = target: human RAR-related Orphan Receptor beta (RORb), RORB (gene 6096) (UniProt Q92753); test: ATG_RORb_TRANS: Attagene TRANS-FACTORIAL HepG2 Assay for human RAR-related Orphan Receptor beta (RORb) (AID 2283010; active means hit-call score of the fitted dose curve at least 0.9, where 1 is the maximum)
human RAR-related Orphan Receptor beta (RORb), RORB (gene 6096), sequence (Q92753 whole entry, looked up, the tested form may be a part): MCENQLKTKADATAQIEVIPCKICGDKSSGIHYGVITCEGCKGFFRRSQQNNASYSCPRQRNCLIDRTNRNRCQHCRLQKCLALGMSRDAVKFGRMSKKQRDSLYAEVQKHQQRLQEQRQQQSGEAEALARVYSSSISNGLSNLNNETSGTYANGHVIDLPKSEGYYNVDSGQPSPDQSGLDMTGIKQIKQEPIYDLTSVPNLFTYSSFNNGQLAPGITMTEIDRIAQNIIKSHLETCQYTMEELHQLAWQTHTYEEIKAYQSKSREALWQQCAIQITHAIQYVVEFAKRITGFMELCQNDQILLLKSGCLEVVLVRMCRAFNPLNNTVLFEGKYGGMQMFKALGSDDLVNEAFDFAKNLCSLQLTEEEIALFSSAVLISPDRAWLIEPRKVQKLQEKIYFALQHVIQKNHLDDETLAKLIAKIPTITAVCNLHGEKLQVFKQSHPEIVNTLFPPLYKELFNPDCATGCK
How it was run: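 HepG2, transient MRTU transfection (GAL4-UAS reporters, exogenous NR-Gal4 chimeras); 24 h compound exposure; total RNA → RT-PCR → 6-FAM primer extension → HpaI digest → CE fluorescence. Positive direction vs DMSO baseline.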

[12] = BSK_3C_TissueFactor: BioMAP Diversity Plus: 3C Assay for Tissue Factor Biomarker Activity (AID 2282997); conditions: BioMAP 3C HUVEC, tissue factor biomarker readout; actives raise or lower the signal
How it was run: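 Readout: Tissue Factor ELISA. Cells: human primary umbilical vein endothelium. Time: 24 h after dosing. Analysis: bidirectional fit, DMSO baseline.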

[13] = BSK_3C_uPAR: BioMAP Diversity Plus: 3C Assay for Urokinase-type plasminogen activator receptor (uPAR) Biomarker Activity (AID 2282998); conditions: BioMAP 3C HUVEC, uPAR biomarker ELISA; actives raise or lower the signal
How it was run: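 Cell-surface uPAR on HUVEC (3C system) read by ELISA at 24 h post-treatment, with DMSO as baseline and fitting in both directions. Parallel cultures stained with SRB to flag overt cytotoxicity.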

[14] = BSK_3C_VCAM1: BioMAP Diversity Plus: 3C Assay for Vascular cell adhesion molecule 1 (VCAM1) Biomarker Activity (AID 2282999); conditions: BioMAP 3C HUVEC, VCAM1 ELISA, cytokine-stimulated; actives raise or lower the signal
How it was run: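 Vascular primary endothelium (human umbilical vein) was exposed to chemicals and assayed 24 h later. VCAM-1 levels came from ELISA, with DMSO serving as baseline for bidirectional fitting.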

[15] = BSK_4H_Eotaxin3: BioMAP Diversity Plus: 4H Assay for Eotaxin 3 Biomarker Activity (AID 2283000); conditions: primary human endothelial cells (HUVEC); actives raise or lower the signal
How it was run: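 HUVEC, 24 h post-dose, ELISA for Eotaxin-3/CCL26. Gain or loss of signal fitted bidirectionally vs DMSO baseline.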

[16] = target: human Peroxisome Proliferator-activated Receptor delta (PPARd), PPARD (gene 5467) (UniProt Q03181); test: ATG_PPARd_TRANS: Attagene TRANS-FACTORIAL HepG2 Assay for human Peroxisome Proliferator-activated Receptor delta (PPARd) (AID 2283002; active means hit-call score of the fitted dose curve at least 0.9, where 1 is the maximum)
human Peroxisome Proliferator-activated Receptor delta (PPARd), PPARD (gene 5467), sequence (Q03181 whole entry, looked up, the tested form may be a part): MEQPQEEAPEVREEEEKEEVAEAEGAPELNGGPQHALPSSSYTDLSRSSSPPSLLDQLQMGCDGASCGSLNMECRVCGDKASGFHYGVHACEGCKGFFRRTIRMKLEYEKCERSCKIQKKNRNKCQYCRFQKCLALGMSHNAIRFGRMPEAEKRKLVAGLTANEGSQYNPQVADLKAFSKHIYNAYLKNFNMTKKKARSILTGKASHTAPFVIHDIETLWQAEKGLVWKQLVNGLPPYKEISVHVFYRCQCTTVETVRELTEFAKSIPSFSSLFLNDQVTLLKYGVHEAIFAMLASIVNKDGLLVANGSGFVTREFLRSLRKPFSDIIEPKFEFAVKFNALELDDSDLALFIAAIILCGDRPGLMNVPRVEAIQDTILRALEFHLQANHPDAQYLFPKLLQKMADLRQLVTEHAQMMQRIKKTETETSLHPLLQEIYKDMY
How it was run: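 Measured quantity: GAL4-UAS reporter transcript induction in HepG2 after 24 h chemical dosing, with NR-Gal4 chimeras supplied by transient transfection. Detection by RT-PCR and capillary electrophoresis; upward fit against DMSO.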

[17] = read-out: Intercellular Adhesion Molecule 1 (ICAM1), ICAM1 (gene 3383); test: BSK_3C_ICAM1: BioMAP Diversity Plus: 3C Assay for Intercellular Adhesion Molecule 1 (ICAM1) Biomarker Activity (AID 2283003); conditions: primary human endothelial cells (HUVEC); actives raise or lower the signal
How it was run: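 ELISA read-out of ICAM-1; HUVEC (primary human), 3C system, 24 h post-dosing; bidirectional fit vs DMSO baseline.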

[18] = BSK_3C_Proliferation: Cell Proliferation Assessment in the BioMAP Diversity Plus: 3C Assay (AID 2283006); conditions: primary human endothelial cells (HUVEC);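 on AC50: potency may reflect either rise or fall in cell number versus DMSO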
How it was run: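 HUVEC, sub-confluent; 48 h chemical exposure; 10% TCA fix, 0.1% SRB stain, A560 total protein. Gain or loss of signal fitted both directions vs DMSO control.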

[19] = target: human RAR-related Orphan Receptor gamma (RORg), RORC (gene 6097) (UniProt P51449); test: ATG_RORg_TRANS: Attagene TRANS-FACTORIAL HepG2 Assay for human RAR-related Orphan Receptor gamma (RORg) (AID 2283011; active means hit-call score of the fitted dose curve at least 0.9, where 1 is the maximum)
human RAR-related Orphan Receptor gamma (RORg), RORC (gene 6097), sequence (P51449 whole entry, looked up, the tested form may be a part): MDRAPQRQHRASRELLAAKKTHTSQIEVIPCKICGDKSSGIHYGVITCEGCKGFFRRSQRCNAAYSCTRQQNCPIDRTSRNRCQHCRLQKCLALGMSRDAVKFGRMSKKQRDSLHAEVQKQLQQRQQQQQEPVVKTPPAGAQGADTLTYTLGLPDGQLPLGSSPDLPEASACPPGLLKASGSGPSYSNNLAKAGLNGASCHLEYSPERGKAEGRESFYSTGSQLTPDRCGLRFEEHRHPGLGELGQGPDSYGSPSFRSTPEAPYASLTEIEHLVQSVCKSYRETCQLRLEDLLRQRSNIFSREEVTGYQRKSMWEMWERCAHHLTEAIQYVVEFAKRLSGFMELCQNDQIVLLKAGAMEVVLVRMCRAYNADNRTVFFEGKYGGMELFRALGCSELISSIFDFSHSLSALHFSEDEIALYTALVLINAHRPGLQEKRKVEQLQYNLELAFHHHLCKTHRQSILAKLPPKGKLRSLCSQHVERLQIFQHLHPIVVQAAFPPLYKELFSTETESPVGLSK
How it was run: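 Readout: reporter transcript induction (RT-PCR, fluorescent primer extension, capillary electrophoresis) after 24 h compound exposure of transiently transfected HepG2 cells carrying a RORg-Gal4 chimera and GAL4-UAS reporters; DMSO served as baseline, with increasing signal fitted.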

Measured: AC50

CCNc1nc(NCC)nc(SC)n1
inactive: [1] | [2] | [3] | [4] | [5] | [6] | [7] | [8] | [9]

CCCSP(=S)(OCC)Oc1ccc(SC)cc1 (stereo unspecified)
active: [8] 15.2 µM | [9] 3.65 µM
inactive: [1] | [2] | [3] | [4]

CCC[CH2][Sn]([CH2]CCC)([CH2]CCC)[CH2]CCC
inactive: [1] | [5] | [10]
active: [2] 5.43 µM | [3] 11.1 µM | [4] 18.5 µM | [8] 3.29 µM | [9] 9.24 µM

Clc1cccc(Cl)c1
not listed: [4] | [5] | [7] | [8] | [9] | [10] | [11]
inactive: all other assays above

COc1ccc(N)cc1
inactive: [1] | [2] | [3] | [4] | [5] | [16] | [8] | [9] | [11] | [19]

O=C(CBr)c1ccc(O)cc1
active: [2] 41.5 µM
inactive: [1] | [3] | [4] | [6] | [8] | [9] | [19]

CCOc1ccc(N)cc1
inactive: [1] | [2] | [3] | [4] | [5] | [6]

Cc1cc(C(F)(C(F)(F)F)C(F)(F)F)ccc1NC(=O)c1cccc(I)c1C(=O)NC(C)(C)CS(C)(=O)=O
inactive: [1] | [2] | [3] | [4] | [6] | [7] | [10]
active: [9] 1.13 µM

CCCCCCCCCCCCCl
inactive: [1] | [2] | [3] | [4] | [7] | [8] | [9] | [19]

c1ccc2sc(SNC3CCCCC3)nc2c1
active: [1] 148 µM | [2] 80.6 µM | [12] 1.16 µM | [8] 6.77 µM | [9] 20.2 µM
not listed: [4] | [5] | [6] | [7] | [10]
inactive: all other assays above

CCCCOP(=O)(CCCC)OCCCC
inactive: [1] | [2] | [3] | [4] | [16] | [6] | [11]
active: [8] 38.4 µM | [9] 8.52 µM

O=C(NC(=O)c1c(F)cccc1F)Nc1cc(Cl)c(F)c(Cl)c1F
inactive: [1] | [2] | [3] | [4] | [7] | [8] | [9] | [10] | [19]

Cc1ccccc1OP(=O)(Oc1ccccc1C)Oc1ccccc1C
inactive: [1] | [16] | [17] | [8]
active: [2] 8.48 µM | [3] 119 µM | [12] 5.08 µM | [13] 11.1 µM | [14] 11.8 µM | [15] 9.39 µM | [18] 8.31 µM | [9] 0.0985 µM

Cc1cccc(C)c1NC(=O)CN1CCCC1=O
inactive: [1] | [2] | [3] | [4] | [5] | [6] | [8] | [9]

CCCCCCCCCCCCBr
inactive: [1] | [3] | [4] | [5]
active: [2] 55.7 µM | [8] 43.3 µM

CC(c1ccc(O)cc1)c1ccc(O)cc1
active: [2] 67.4 µM | [3] 120 µM | [9] 27.7 µM
inactive: [1] | [4] | [8]

FC(F)OCC(F)(F)C(F)(F)F
inactive: [1] | [2] | [3] | [4] | [16] | [6] | [9]

CC(C)(C#N)N=NC(C)(C)C#N
inactive: [1] | [2] | [3] | [4] | [9]

COc1ccccc1N
not listed: [4] | [10] | [16]
inactive: all other assays above

C=CCc1ccccc1O
inactive: [1] | [2] | [3] | [4] | [5] | [9]

CCC[N+](CCC)(CCC)CCC
inactive: [1] | [2] | [3] | [4] | [16] | [7] | [9] | [11]

Clc1ccc(C(Cl)(Cl)Cl)cn1
inactive: [1] | [2] | [3] | [4] | [8] | [9] | [19]

CCOP(=S)(OCC)SCSc1cc(Cl)ccc1Cl
inactive: [1] | [2] | [3] | [4] | [5] | [8] | [19]

CCN(N=O)C(N)=O
inactive: [1] | [2] | [3] | [4] | [5] | [6] | [7] | [8] | [9]

N#CS
inactive: [1] | [2] | [3] | [4] | [16] | [9] | [11]
